AmpC detergent: qHTS Inhibitors of AmpC Beta-Lactamase (assay with detergent). P00811. Potency, µM (titrated, usually from 114 µM), without a hit: top-dose activity change, negative = inhibition, actives largely listed as inhibitors. AmpC hydrolysis of nitrocefin, absorbance 480 nm, 0.01% Triton. AID 485294, 2010. 370,000 tested, 0.041% active;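 further: 0% = no-compound wells and -100% = no-enzyme wells; nearly all actives have a fitted effect of over 25% in size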
Target sequence (P00811 whole entry, looked up): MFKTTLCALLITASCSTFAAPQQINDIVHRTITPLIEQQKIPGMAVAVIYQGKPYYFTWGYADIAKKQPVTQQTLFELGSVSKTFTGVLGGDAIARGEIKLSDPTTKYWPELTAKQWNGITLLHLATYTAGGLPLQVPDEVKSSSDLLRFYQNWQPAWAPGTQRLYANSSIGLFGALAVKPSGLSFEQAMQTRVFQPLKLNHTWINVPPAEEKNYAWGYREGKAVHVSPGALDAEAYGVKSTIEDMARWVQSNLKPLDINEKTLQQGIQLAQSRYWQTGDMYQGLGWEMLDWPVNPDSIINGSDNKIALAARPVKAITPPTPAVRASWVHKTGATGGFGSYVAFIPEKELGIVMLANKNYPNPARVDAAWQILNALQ
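20 mM phosphate pH 7.0 + 0.01% (detergent screen) or 0.0001% Triton X-100; 5.3 nM AmpC reagent; cpd preinc 15 min RT; nitrocefin (800 uM stock) to start; A480 q20 s × 4 min; Activity was normalised to no-enzyme and no-compound control wells.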
Pf growth 48h: Primary qHTS for delayed death inhibitors of the malarial parasite plastid, 48 hour incubation; P. falciparum luciferase growth in erythrocytes, 48 h; Potency, µM (doses to about 28.7 µM), inactives show top-dose activity change, negative = inhibition, actives largely listed as inhibitors; 310,000 tested, 5.9% active
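Erythrocytes infected with P. falciparum carrying an integrated firefly luciferase reporter (2% hematocrit, 0.1% parasitemia final) were exposed to compounds in RPMI 1640 with 0.5% Albumax at 37 C, 5% CO2. Growth inhibition was scored as reduced luminescence.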
Pf growth 96h: Primary qHTS for delayed death inhibitors of the malarial parasite plastid, 96 hour incubation; P. falciparum luciferase reporter growth, 96 h; Potency, µM (doses to about 28.7 µM), inactives show at the highest dose activity change, negative = inhibition, most hits filed as inhibitors; 320,000 tested, 6.9% active; AID 504834, 2011
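Parasite growth measured via integrated firefly luciferase reporter in P. falciparum. Infected erythrocytes at 2% hematocrit, 0.05% parasitemia final were treated 96 hours at 37 C under 5% CO2, and luminescence was read.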
AmpC no deterg: qHTS Inhibitors of AmpC Beta-Lactamase (assay without detergent); Potency, µM (top dose mostly 57.1 µM), without a hit: at the highest dose activity change, negative = inhibition, usual class: inhibitors; 330,000 tested, 0.52% active; P00811; AmpC nitrocefin hydrolysis, absorbance 480 nm, 0.0001% Triton;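 further: plate controls were no compound for no effect and no enzyme for full effect; nearly all actives have a fitted effect of over 20% in size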
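20 mM phosphate pH 7.0 + 0.01% (detergent screen) or 0.0001% Triton X-100; 5.3 nM AmpC reagent; cpd preinc 15 min RT; nitrocefin (800 uM stock) to start; A480 q20 s × 4 min; Activity was normalised to no-enzyme and no-compound control wells.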
HCV inh: qHTS Assay for Inhibitors of Hepatitis C Virus (HCV); Huh7.5.1 HCVcc-Cre infection, luciferase reporter, 44 h; Potency, µM (series often up to 41.8 µM), for inactives: at the highest dose activity change, negative = inhibition, usual class: inhibitors; 340,000 tested, 3.4% active
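1,000 cells/well; 4 h culture; + compound; + HCVcc-Cre (~0.5 moi); 44 h; luciferase substrate, RT 15 min; read 15 sec.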
AMA1-RON2 inh: qHTS for Inhibitors of AMA1-RON; Towards Development of Antimalarial Drug Lead: Primary Screen; AID 720542, 2013; Potency, µM (top dose mostly 58.2 µM), inactives show at the top dose activity change, negative = inhibition, hits mostly inhibitors; 360,000 tested, 0.2% active; AlphaScreen AMA1-biotinylated RON2 peptide binding;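 further: 0% = vehicle wells and -100% = peptide control; nearly all actives have a fitted effect of over 45% in size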
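AMA1 (3D7) with his tag at 25 nM final met compounds first, then biotinylated RON2 peptide at 25 nM; detection used donor plus acceptor beads, 10 µg/mL apiece, read by AlphaScreen after 30 min at room temperature.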
The depositor's hits bear a star; u = inconclusive; x = no result given; [ ] = dose if it differs, or a comment. Compounds with a hit are over-represented: about 11% of the library has one in this group of screens. The call rests on the fitted dose curve; in most records, active means well fitted curve in the direction sought with a large enough effect; inconclusive means small, poorly fitted or top-dose-only effect, or another doubt; inactive means no such curve, though single readings can be large; an effect the other way counts as inactive or inconclusive. Unless noted, on the % scale 0 is the no-effect control and ±100 the full control effect; potency means the concentration at half of the fitted maximal effect.

SMILES | AmpC detergent | Pf growth 48h | Pf growth 96h | AmpC no deterg | HCV inh | AMA1-RON2 inh
CCOc1ccc(S(=O)(=O)N(C)c2ccc(OCC(=O)Nc3nccs3)cc2)cc1 | -3% | 1.9µM* | u | -39% | u | 60%
CCOc1ccc(NC(=O)CSc2oc(-c3ccco3)nc2S(=O)(=O)c2ccccc2)cc1 | 8% | x | x | x | x | x
Cc1nc(N2CCN(C(=O)COc3ccccc3)CC2)c2c(C)c(C)sc2n1 | -2% | -10% | 66% | 0% | 13µM* | -1%
COc1ccc(-c2nn(-c3ccc(F)cc3F)c3c2cnc2ccc(F)cc23)cc1 | -1% | x | x | x | x | x
CCC(=O)Nc1cc(C(C)(C)C)ccc1C(C)=O | 6% | -6% | -16% | -2% | 10µM* | 5%
N#CC(C(=O)NCCc1ccccc1)c1nc2ccccc2nc1N1CCCCC1 (centres undefined) | 3% | u | 54% | -26% | -12% | -3%
Cc1cnn(-c2nc(-c3cccs3)cc(C(F)(F)F)n2)c1 | 1% | -3% | u | 84% | 10µM* | -6%
COc1cc(C(=O)Nc2nc(-c3cccs3)cs2)cc(OC)c1OC | -2% | 12µM* | 14%[5.75 µM] | 65% | 1.8µM* | -10%
CCOc1cc(/C=N/N=C(N)N)ccc1OCc1ccc(Cl)cc1 | 5% | 1.5µM* | u | -9% | u | -4%
CCc1cccc(CC)c1-n1c(SCc2cc(=O)n3ccsc3n2)nnc1-c1cccnc1 | 4% | 15µM* | 10µM* | 62% | 7% | 4%
COC(=O)[C@]1(C)N[C@H](c2ccc(-c3cccc(Cl)c3)c(OC)c2)[C@@H]2C(=O)N(C)C(=O)[C@@H]21 | x | x | x | 219% | 11% | -2%
O=C1CS/C(=N/N=C/c2ccncc2)N1 | -4% | u | 15µM* | -11% | 9% | 22%
CN(CC(=O)Nc1ccc(S(=O)(=O)N2CCOCC2)cc1)Cc1ccc(F)cc1 | u | u | 13µM* | 39% | 6% | 7%
CC(=O)Nc1ccc(N(C(=O)Cc2c[nH]c3ccccc23)C(C(=O)NC2CCCCC2)c2ccco2)cc1 (centres undefined) | -13% | u | 2% | 1% | u | -5%
O=C(Cc1ccccc1)NN=Cc1ccccc1 | x | x | x | x | 0% | 1%
Cn1c(NC(=O)c2cccc(Cn3cc(Cl)cn3)c2)nc2ccccc21 | -4% | -1% | x | -22% | -21% | 39%
CCOCCCNC(=O)c1ccc(Cn2c(=O)c3cccn3c3cccnc32)cc1 | 17% | x | x | x | x | x
CC(=O)c1ccc(NC(=O)Nc2ccc(NS(=O)(=O)c3ccc(C)cc3)cc2)cc1 | -2% | u | 4% | -53% | 11µM* | -22%
CCN(c1ccccc1)c1ncnc2c1cnn2-c1ccc(C)cc1C | 7% | x | x | x | x | x
COc1ccc(Cl)cc1Nc1nc(-c2cccnc2)cs1 | 3% | u | 2% | 14% | 13µM* | 5%
O=C(Nc1ccc2c(c1)nc1n2CCN(Cc2ccccc2)C1)NC1CCCCC1 | 0% | x | -14% | -16% | -17% | -6%
Cn1cnc(S(=O)(=O)N2CCC(C(=O)NCc3ccccc3Cl)CC2)c1 | 11% | x | x | x | x | x
Cc1ccc(C=Nc2ccc(N(C)C)cc2)o1 | u | u | 0.93µM* | 2% | 3% | u
COc1cc2c(cc1OC)n(CC(=O)c1ccc(F)cc1)c(=O)n1nc(CCn3nc(C)cc3C)nc21 | 0% | x | x | x | x | x

Screening data: PubChem, National Center for Advancing Translational Sciences (NCATS)
